Nrf2 inh – Nrf2 qHTS screen for inhibitors | A549 ARE-Fluc reporter, luciferase luminescence, 18-24 h | Potency, µM (highest dose often 46 µM), inactives show at the highest dose activity change, negative = inhibition, actives largely listed as inhibitors | hit rate 2.1% among 360,000 | AID 504444, 2011; further: potency means the concentration at half of the fitted maximal effect; on the % scale 0 is the no-effect control and ±100 the full control effect; nearly all actives have a fitted effect of over 60% in size
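Reporter: ARE-Fluc in A549. Exposure: 18-24 h, 37 °C, 5% CO2, 5% FBS OPTI-MEM. Readouts: fluorescent cytotoxicity (CellTiter-Fluor), then luminescent Nrf2 signal after BugLite.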
LDHA inh – qHTS assay for inhibitors of human lactate dehydrogenase; purified LDHA, NADH/diaphorase-resazurin fluorescence; stronger effect = lower value; activity change, % (values are at about 110 or 230 µM); AID 1347041, 2019; hit rate 0.15% among 480,000; L-lactate dehydrogenase A chain (Homo sapiens), P00338; in the data active means activity change below about -30%; inconclusive means mostly about -25% to -30%;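 further: plate controls were DMSO wells for no effect and wells without enzyme for full effect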
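Remaining NADH was detected by diaphorase (0.133 mg/mL) converting 37 µM resazurin to fluorescent resorufin, read at 0 and 20 minutes. The preceding 5-minute room-temperature reaction used 2 nM LDHA, 0.2 mM sodium pyruvate and 0.06 mM NADH at pH 7.4.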
ALOX12 inh – Primary qHTS assay for inhibitors of human arachidonate 12S-lipoxygenase (ALOX12): Round 2; Polyunsaturated fatty acid lipoxygenase ALOX12 (Homo sapiens), P18054; purified 12hLO, xylenol orange hydroperoxide absorbance; Potency, µM (doses to about 108 µM), without a hit: at the highest dose activity change, negative = inhibition, most hits filed as inhibitors; hit rate 1.1% among 580,000; further: potency means the concentration at half of the fitted maximal effect; on the % scale 0 is the no-effect control and ±100 the full control effect
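Purified human 12hLO (150 nM final) in 25 mM Hepes, 0.01% Triton X-100, pH 7.0 was preincubated 15 min at room temperature with compound. Then 40 uM arachidonic acid was added, 30 min. Hydroperoxide was read by Fe-XO absorbance ratio 573/405 nm.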
Nrf2 ARE act – qHTS of Nrf2 Activators | AREc32 ARE-luciferase reporter (MCF7-derived line), luminescence, 24 h | Potency, µM (doses to about 46.1 µM), without a hit: top-dose activation, most hits filed as activators | AID 624171, 2012 | hit rate 0.31% among 410,000; further: potency means the concentration at half of the fitted maximal effect; % of control where 0% means no effect; nearly all actives have a fitted effect of over 65% in size
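Steps: seed AREc32_Fluc cells (1000/well, 5% FBS OPTI-MEM); incubate overnight at 37 deg C; add 23 nL compound; incubate 24 hr; add Steady-Glo; hold 30 min RT; read luminescence.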
ERG Ets-DNA blk – qHTS for Small Molecule Inhibitors of the ERG Ets/DNA interaction; Transcriptional regulator ERG (Homo sapiens), P11308; fluorescence polarization, His-ERG Ets domain / labelled DNA; Potency, µM (top dose mostly 76.9 µM), inactives show top-dose FP activity, negative = inhibition, actives largely listed as inhibitors; hit rate 0.028% among 370,000; AID 624246, 2012; active means well fitted inhibition curve with a large enough effect in the polarisation, with a control signal flat; inconclusive means small, poorly fitted or top-dose-only effect, or effect the other way, or a change in a side signal; inactive means no such curve, though single readings can be large or run the other way; the % refers to the polarisation;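 further: polarization taken with two DNA probes labelled with fluorescein and Texas red; potency means the concentration at half of the fitted maximal effect; % of control where 0% means no effect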
Target sequence (P11308 whole entry, looked up, the tested form may be a part): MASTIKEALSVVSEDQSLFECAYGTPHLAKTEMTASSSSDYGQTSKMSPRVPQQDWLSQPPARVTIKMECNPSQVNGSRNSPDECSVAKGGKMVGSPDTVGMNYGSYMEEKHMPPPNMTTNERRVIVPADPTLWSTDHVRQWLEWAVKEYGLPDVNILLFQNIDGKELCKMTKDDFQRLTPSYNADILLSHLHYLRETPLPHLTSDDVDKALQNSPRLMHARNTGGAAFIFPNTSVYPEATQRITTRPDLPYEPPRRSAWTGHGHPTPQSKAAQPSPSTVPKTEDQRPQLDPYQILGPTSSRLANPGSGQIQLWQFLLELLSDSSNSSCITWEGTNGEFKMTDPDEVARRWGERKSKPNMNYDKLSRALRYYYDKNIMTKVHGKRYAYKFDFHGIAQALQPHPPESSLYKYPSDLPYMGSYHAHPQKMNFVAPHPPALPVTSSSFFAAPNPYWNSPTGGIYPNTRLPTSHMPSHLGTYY
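His-tagged ERG Ets domain (1 uM in the protein solution; 300mM KCl, 50mM Tris-HCl, 1mM EDTA, 1mM DTT, pH 7.5) received compound, then a probe mix of 5 nM fluorescein-DNA and 100nM Texas-615-DNA. Fluorescence polarization was read for both dyes.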
A549 tox – Nrf2 qHTS screen for inhibitors: counterscreen for cytotoxicity. A549 ARE-Fluc cells, CellTiter-Fluor viability, 18-24 h. AID 504648, 2011. Potency, µM (highest dose often 46 µM), inactives show at the top dose activity change, negative = cytotoxicity, hits mostly inhibitors. hit rate 0.16% among 390,000; further: potency means the concentration at half of the fitted maximal effect; on the % scale 0 is the no-effect control and ±100 the full control effect
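Cytotoxicity counterscreen: CellTiter-Fluor fluorescence was measured in A549 ARE_Fluc cells after 18-24 h of compound exposure in a concentration series. The subsequent BugLite luminescent read reports ARE-luciferase activity.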
The depositor's hits bear a star; i = inactive; u = inconclusive; x = not tested or not shown; ! = not active in a repeat; [ ] = remark or other dose. Rows were chosen to be rich in hits. Some 2.7% of all compounds tested hit in one or more screens of this group. Unless noted, the call rests on the fitted dose curve; in most records, active means well fitted curve in the direction sought with a large enough effect; inconclusive means small, poorly fitted or top-dose-only effect, or another doubt; inactive means no such curve, though single readings can be large; an effect the other way counts as inactive or inconclusive.

SMILES	Nrf2 inh	LDHA inh	ALOX12 inh	Nrf2 ARE act	ERG Ets-DNA blk	A549 tox
Cc1ccccc1NC(C)C(=O)N/N=C/c1ccccc1OCc1cccc(Br)c1 (stereo not drawn)	15µM*	-6	0%	0%	7%	-25%
COc1ccc(-n2cc(CNCc3cccnc3)c(-c3cccc(F)c3)n2)cc1	19%	-2	-3%	4%	-6%	-8%
COC1=C(N)C(=O)c2nc(-c3nc(C(=O)O)c(C)c(-c4ccc(OC)c(OC)c4O)c3N)ccc2C1=O	0.073µM*	10	x	-4%	-4%	2.6µM*
Cc1ccc(NC(=S)N/N=C2\CC(C)(C)Oc3ccc(O)cc32)cc1	1%	-6	u	0%	13%	-4%
Cc1ccc(-c2cc(C(=O)Nc3nccs3)c3ccccc3n2)o1	-22%	-3	1.4µM*	4%	2%	-12%
N/C(=N\OC(=O)/C=C/c1ccccc1)c1ccc(Cl)cc1	0%	-15	-1%	5%	-4%	-2%
N=C(N)c1cccc(OCc2cccnc2)c1	x	25	7.9µM*	x	x	x
CCSC1=C(C#N)C(c2ccc(Cl)cc2)C2=C(CCCC2=O)N1 (stereo not drawn)	21µM*	-3	u	0%	6%	u
COc1cccc(CNC(=O)CCCn2ccc3cc(S(=O)(=O)N4CCCC4)ccc32)c1	-4%	-2	-16%	0%	0%	-2%
COc1ccccc1Cn1c(C2CC(=O)N(c3ccccc3OC)C2)nc2ccccc21 (stereo not drawn)	10µM*	u	u	4%	-1%	-5%
CCCCN1/C(=C/c2cccc[n+]2C)Sc2cc(NC(C)=O)ccc21	0%	-11	u	-1%	5%	-2%
Cc1cc(C(=O)OCC(=O)N2CC(=O)Nc3ccccc32)c(C)n1-c1ccccc1	u	-4	0%	5%	3%	1%
COc1cc2c(cc1OC)/C(=C/S(=O)(=O)c1cccc(C)c1)NCC2	x	0	u	x	x	x
COc1ccc(OC)c(NC(=S)NCc2ccccc2OC)c1	-3%	-13	u	2%	4%	12%
Cc1ccc(NC(=O)CSc2ncnc3ccccc23)cc1S(=O)(=O)N1CCOCC1	23µM*	-7	-6%	15%	-10%	-8%
COc1ccccc1-c1cc(C(=O)O)c2cc(C)cc(C)c2n1	x	-1	28µM*	x	x	x
O=C(c1cc(-c2ccco2)on1)N1CCCc2ccccc21	u	6	u	11µM*	1%	13%
CCOC(=O)C1CCN(C2=NC(=O)/C(=C/c3ccc(Cl)cc3)S2)CC1	10%	-3	u	u	9%	0%
COc1cc2c(cc1OC)C(C)N(CC(=O)Nc1ccc(C)c(C)c1)CC2 (stereo not drawn)	x	-1	46%	x	x	x
Cc1cc(NC(=O)COC(=O)c2c(C)noc2C)ccc1Br	u	5	-13%	0%	6%	1%
CCOC1=C/C(=C/c2c(N)n3nc(-c4ccccc4)sc3nc2=O)C=CC1=O	-1%	8	u	u	25%	0%
Cc1cccc(C)c1-n1nnnc1C1(C)CCC(=O)N1c1ccc(N2CCOCC2)cc1 (stereo not drawn)	x	1	11µM*	4%	x	x
Cc1ccc2c(c1)N(C)/C(=C/c1cccc[n+]1C)S2	6.5µM*	-7	u	0%	-3%	u
O=C(O)/C(=C\C=C\c1ccco1)NC(=O)c1ccccc1	x	9	1.6µM*	x	x	x
Cc1ccccc1CN1C(=O)C(C)Sc2ccc(-c3ccco3)cc21 (stereo not drawn)	x	-5	16µM*	10%	x	x
SMILES	Nrf2 inh	LDHA inh	ALOX12 inh	Nrf2 ARE act	ERG Ets-DNA blk	A549 tox
CC(=O)Oc1ccc(C(=O)O)cc1OC(C)=O	-8%	10	2%	-1%	3%	1%
CSc1ncc(Cl)c(C(=O)Nc2ccc(S(=O)(=O)N3CCC(C)CC3)cc2)n1	21µM*	2	-10%	0%	0%	-9%
COc1ccc(-n2nnnc2SCC(=O)Nc2ccccc2N2CCOCC2)cc1OC	-2%	0	-5%	0%	3%	3%
CCOc1ccccc1C=C1SC(=S)N(CC)C1=O	6%	-3	-22%	6%	14%	1%
COc1ccc(-c2noc(CN(C(=O)Nc3cccc4ccccc34)C(C)C)n2)cc1	x	-7	72%	x	x	x
Cc1ccc2nc(N3C(=O)C(O)=C(C(=O)c4ccc(C)o4)C3c3ccco3)sc2c1 (stereo not drawn)	3%	-15	0.56µM*	1%	15%	-10%
COc1cccc2c1OC1OC2Oc2c(OC)cccc21	x	-2	u	x	x	x
C/C=C(/C)C(=O)OC1Cc2cc3ccc(=O)oc3cc2OC1(C)C (stereo not drawn)	x	1	-13%	x	x	x
CNc1sc(C(=O)c2ccc(F)cc2)c(N)c1-c1nc2ccccc2s1	11%	-2	0%	11µM*	1%	-18%
O=C(C1=Cc2cc(Cl)ccc2OC1)N1CCN(S(=O)(=O)c2cc(F)ccc2F)CC1	x	6	40µM*	x	x	x
COc1ccc(CC(=O)N2N=C(c3cccc(Br)c3)CC2(O)C(F)(F)F)cc1 (stereo not drawn)	x	-23	14µM*	x	x	x
C[C@@H](NC(=O)c1coc(=O)c(Br)c1)c1ccccc1	u	-6	-7%	11µM*	4%	-12%
CCOc1cc(C2/C(=C(\O)c3ccc(Cl)cc3)C(=O)C(=O)N2c2cc(C)on2)ccc1O (stereo not drawn)	x	11	16µM*	x	x	x
CN(Cc1ccccc1Br)c1cc(C(=O)N2CCOCC2)c2ccccc2n1	x	-20	1%	x	x	x
Cc1ccc(-n2cccc2/C=C(/C#N)c2ccc(F)cc2)cc1	x	4	u	x	x	x
COC(=O)c1ccc(COC(=O)c2cc(-c3ccco3)nc3ccccc23)cc1	x	-2	7.1µM*	x	x	x
Cc1ccc(/C=C/C(=O)Nc2ccc(Oc3ccccc3)cc2)o1	u	-3	16µM*	11%	0%	-7%
Cc1ccc(NS(=O)(=O)c2ccc3[nH]c(=O)oc3c2)c(C)c1	11%	-1	50µM*!	0%	24%	3%
O=C(Nc1ccccc1Cl)N1CCN(c2ccc3nnc(-c4ccc(F)cc4)n3n2)CC1	u	-4	17%	0%	-2%	-9%
